Experimental data: PubChem BioAssay (Tox21)
Inconclusive results are not listed. Entries that show only a call come without a potency. The source made the active and inactive calls. Calls come from the whole dose curve; as a rule, active = well fitted curve in the direction sought with a large enough effect in the repeat runs; inconclusive = weak or mixed curves; inactive = no such curve, though single readings can be large; an effect the other way counts as inactive or inconclusive.

Legend:
[1] = qHTS RealTime-Glo MT Cell Viability Assay in HepG2 cells - 32 hour (AID 1224877); note: nearly all actives have a fitted effect of over 55% in size
Summary of the method: (§1)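 HepG2 cells were seeded at 600 cells/well together with NanoLuc luciferase and a cell-permeant prosubstrate, preincubated 5 h at 37 C/5% CO2, then pin-dosed with compounds in DMSO. Nonlytic luminescence from viable cells was read at each time point.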

[2] = A CellTox Green Cytotoxicity Assay to monitor cytotoxicity in HepG2 cells - 24 hour (AID 1224878); note: nearly all actives have a fitted effect of over 45% in size; note: potency is the fitted concentration of half-maximal effect
Summary of the method: (§2)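 Cytotoxicity was tracked as dead-cell DNA fluorescence in HepG2 cells treated with test compounds at 37 C; each time-point value comes from one kinetic series spanning 0, 8, 16, 24, 32 and 40 h.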

[3] = A CellTox Green Cytotoxicity Assay to monitor cytotoxicity in HepG2 cells - 40 hour (AID 1224879); note: nearly all actives have a fitted effect of over 40% in size
Summary of the method: as §2

[4] = qHTS RealTime-Glo MT Cell Viability Assay in HEK293 cells - 0 hour (AID 1224880); note: top concentration of the series differs between compounds; nearly all actives have a fitted effect of over 45% in size
Summary of the method: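 Kinetic, non-lysing viability readout. Seed HEK293 (600/well) with reagent, incubate 5 h at 37 C/5% CO2, pin 23 nL compound in DMSO, incubate at 37 C, read luminescence at 0, 8, 16, 24, 32, 40 h.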

[5] = A CellTox Green Cytotoxicity Assay to monitor cytotoxicity in HEK293 cells - 32 hour (AID 1224881); note: nearly all actives have a fitted effect of over 40% in size
Summary of the method: (§3)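 Real-time, in one plate: 600 HEK293 cells/well with dead-cell DNA dye, pinned compound after 5 h, 37 C incubation over 40 h; viable cells give no appreciable fluorescence.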

[6] = A CellTox Green Cytotoxicity Assay to monitor cytotoxicity in HepG2 cells - 32 hour (AID 1224883); note: nearly all actives have a fitted effect of over 50% in size
Summary of the method: as §2

[7] = A CellTox Green Cytotoxicity Assay to monitor cytotoxicity in HEK293 cells - 8 hour (AID 1224884); note: nearly all actives have a fitted effect of over 35% in size
Summary of the method: as §3

[8] = A CellTox Green Cytotoxicity Assay to monitor cytotoxicity in HepG2 cells - 0 hour (AID 1224882); note: nearly all actives have a fitted effect of over 35% in size
Summary of the method: as §2

[9] = qHTS RealTime-Glo MT Cell Viability Assay in HepG2 cells - 16 hour (AID 1224885); note: nearly all actives have a fitted effect of over 50% in size
Summary of the method: as §1

Row | SMILES | outcome [1] | Potency [2] | Potency [3] | outcome [4] | Potency [5] | Potency [6] | Potency [7] | Potency [8] | outcome [9]
1 | Cc1ncc([N+](=O)[O-])n1CC(O)CCl (configuration not stated) | inactive | inactive | inactive | inactive | inactive | inactive | inactive |  | 
2 | c1ccccc1 | inactive | inactive | inactive |  | inactive | inactive | inactive | inactive | inactive
3 | CC(=O)Nc1ncc([N+](=O)[O-])s1 | inactive | inactive | inactive | inactive | inactive | inactive | inactive |  | inactive
4 | Cc1oc(=O)oc1CN1CCN(c2cc3c(cc2F)c(=O)c(C(=O)O)c2n3C(C)S2)CC1 (configuration not stated) | inactive | 535 nM (active) |  |  | inactive |  | inactive | inactive | inactive
5 | CC1=NN(c2ccc(S(=O)(=O)O)cc2)C(=O)C1N=Nc1ccccc1 (configuration not stated) | inactive | inactive | inactive |  | inactive | inactive | inactive | inactive | inactive
